Reference: ChEMBL document CHEMBL3433997, “St. Jude Leishmania screening dataset” (2016)

What was measured:
Format in all cases: functional
[1] = biological target: Solute carrier family 2, facilitated glucose transporter member 1 (Homo sapiens) (UniProt P11166); assay: ST_JUDE_LEISH: Cytotoxicity at 2uM final concentration against transgenic Leishmania Mexicana promastigotes LmGLUT1 that are glucose transport deficient and complemented with the human glucose transporter GLUT1. Activity is measured by DNA content using SYBR green in vitro
Sequence of Solute carrier family 2, facilitated glucose transporter member 1 (Homo sapiens) (P11166 whole entry): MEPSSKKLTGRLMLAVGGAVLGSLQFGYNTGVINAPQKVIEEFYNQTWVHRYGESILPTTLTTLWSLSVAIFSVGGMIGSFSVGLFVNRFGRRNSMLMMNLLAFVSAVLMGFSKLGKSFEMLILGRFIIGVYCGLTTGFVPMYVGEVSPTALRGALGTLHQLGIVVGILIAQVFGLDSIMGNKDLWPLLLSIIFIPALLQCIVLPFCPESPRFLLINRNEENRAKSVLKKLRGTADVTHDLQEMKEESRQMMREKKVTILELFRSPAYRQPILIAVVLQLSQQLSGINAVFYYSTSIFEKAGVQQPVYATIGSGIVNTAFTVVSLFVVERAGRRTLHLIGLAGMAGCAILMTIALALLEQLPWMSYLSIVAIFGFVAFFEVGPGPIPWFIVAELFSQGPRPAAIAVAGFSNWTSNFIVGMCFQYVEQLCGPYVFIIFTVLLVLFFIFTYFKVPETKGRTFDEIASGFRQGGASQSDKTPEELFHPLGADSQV

[2] = biological target: Hexose transporter 1 (Plasmodium falciparum) (UniProt O97467); assay: ST_JUDE_LEISH: Cytotoxicity at 2uM final concentration against transgenic Leishmania Mexicana promastigotes LmPfHT that are glucose transport deficient and complemented with the Plasmodium falciparum hexose transporter. Activity is measured by DNA content using SYBR green in vitro
[3] = biological target: Glucose transporter (Leishmania mexicana) (UniProt O61059); assay: ST_JUDE_LEISH: Cytotoxicity at 2uM final concentration against transgenic Leishmania Mexicana promastigotes LmGT2 that are glucose transport deficient and complemented with the L. Mexicana glucose transporter 2. Activity is measured by DNA content using SYBR green in vitro

Structure (SMILES) | inhibition [1] | inhibition [2] | inhibition [3]
O=C(Nc1ccc(Br)cc1)N(CCN1CCOCC1)CC(O)COCc1ccc(Cl)c(Cl)c1 (centres undefined) | 2.07% | 1.38% | -5.49%
Cc1ccccc1OCC(O)CN1CCC(C2CCN(CC(O)COc3ccccc3C)CC2)CC1 (centres undefined) | 2.25% | 2% | 2.28%
Clc1ccc(C=NNc2ccnc3cc(Cl)ccc23)cc1 | 0.42% | 0.11% | -0.42%
Cc1cc(N[C@@H](Cc2ccccc2)C(=O)NC2CCCC2)nc(NCCCOC(C)C)n1 | 7.62% | 3.46% | 0.61%
COc1ccc(CN2CCC(CNCCc3c(Cl)cccc3Cl)CC2)cc1 | 7.06% | 8.38% | 9.64%
Cc1ccc(OCCCCONC(=O)c2ccccc2)cc1 | 0.84% | -1.51% | -0.14%
COCCOc1cccc(CN2CCC(c3cc4nc(C)cc(C(F)(F)F)n4n3)C2)c1 (centres undefined) | -2.12% | 4.65% | 0.83%
O=C(NCCc1ccccc1F)c1cc(Br)cc(N2CCN(c3ccncc3)CC2)c1 | 0.33% | 2.34% | -0.08%
Nc1ccc(-c2cc(Cl)cc(Cl)c2)cc1-c1cc2ccccc2[nH]1 | 2.84% | 1.08% | -0.38%
COc1ccc2nccc([C@@H](O)CN3CCC(NC(=O)c4[nH]c5ccccc5c4-c4ccccc4)CC3)c2c1 | 28.3% | 49.7% | 12.8%
COc1cc2nccc(Nc3ccc4c(cnn4Cc4cccc(F)c4)c3)c2cc1OC | 6.91% | 4.66% | 1.56%
CC1CCN(Cc2cccc(C(=O)NCc3ccc(F)c(-c4cccc(CN5CCN[C@@H](C)C5)c4)c3)c2)CC1 | 1.17% | 0.82% | 1.82%
CCc1cc2c(Sc3nnc(N)s3)ncnc2s1 | 2.44% | 0.05% | -5.69%
